Measurements: PubChem BioAssay (NCI)
The panel holds about 83,000 compounds, 20% with a hit somewhere; the sample as a whole holds those more often.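 Each cell line was grown in a 96-well plate and treated with one concentration of compound for 48 hours. Values below 10 were considered active.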 Activity calls are given as the source filed them.

Experiments:
Experiment in all cases: NCI-60 one-dose screen, 48 h (100 = growth as untreated, 0 = no growth, -100 = all killed)
Conditions in all cases: 10 µM unless noted
HCT-15 colon = test system: HCT-15 colon
HT29 colon = test system: HT29 colon
SNB-75 CNS = test system: SNB-75 CNS
SNB-19 CNS = test system: SNB-19 CNS
U251 CNS = test system: U251 CNS
PC-3 prostate = test system: PC-3 prostate
SK-MEL-5 melanoma = test system: SK-MEL-5 melanoma
UACC-62 melanoma = test system: UACC-62 melanoma
LOX IMVI melanoma = test system: LOX IMVI melanoma
SK-MEL-28 melanoma = test system: SK-MEL-28 melanoma

Measured: growth

C/C(=C(/c1ccc(Cl)cc1)c1ccc(OCCN2CCCCCC2)cc1)c1ccccc1
active: HT29 colon 8.45%
inactive: HCT-15 colon 20.3% | SNB-75 CNS 88.4% | SNB-19 CNS 88.4% | U251 CNS 73.1% | PC-3 prostate 69.3% | SK-MEL-5 melanoma 69.5% | UACC-62 melanoma 90% | LOX IMVI melanoma 62.6% | SK-MEL-28 melanoma 88%

CNC(=O)c1cnc(C)nc1-c1cc(C(C)(C)C)c(O)c(C(C)(C)C)c1
inactive: HCT-15 colon 103% | HT29 colon 106% | SNB-75 CNS 67.6% | SNB-19 CNS 87.2% | U251 CNS 97.1% | PC-3 prostate 89.3% | SK-MEL-5 melanoma 92.1% | UACC-62 melanoma 90.7% | LOX IMVI melanoma 110% | SK-MEL-28 melanoma 107%

C=CC(=O)N1CCC[C@@H](n2nc(-c3ccc(Oc4ccccc4)cc3)c3c(N)ncnc32)C1
inactive: HCT-15 colon 72.6% | HT29 colon 30.1% | SNB-75 CNS 19.6% | SNB-19 CNS 49.8% | U251 CNS 48.1% | PC-3 prostate 57.2% | SK-MEL-5 melanoma 56.1% | UACC-62 melanoma 20.6% | LOX IMVI melanoma 24.3% | SK-MEL-28 melanoma 79.2%

O=C(Cn1ccnc1)Nc1ccc(-c2nc3ccccc3s2)cc1
inactive: HCT-15 colon 87% | HT29 colon 93.3% | SNB-75 CNS 88.8% | SNB-19 CNS 76.5% | U251 CNS 71.9% | PC-3 prostate 65.9% | SK-MEL-5 melanoma 39.2% | UACC-62 melanoma 82.9% | LOX IMVI melanoma 73.4% | SK-MEL-28 melanoma 105%

Nc1cc2c(cc1Br)-c1c(C(=O)O)cccc1C2O (stereo not given)
inactive: HCT-15 colon 108% | HT29 colon 106% | SNB-75 CNS 90.2% | SNB-19 CNS 99.5% | U251 CNS 97.4% | PC-3 prostate 82.2% | SK-MEL-5 melanoma 99.9% | UACC-62 melanoma 90.9% | LOX IMVI melanoma 95.8% | SK-MEL-28 melanoma 102%

CN(N)c1nc2sc3c(c2c(=O)[nH]1)CCCC3
inactive: HCT-15 colon 99.6% | HT29 colon 90.4% | SNB-75 CNS 91.9% | SNB-19 CNS 105% | U251 CNS 92.1% | PC-3 prostate 94.9% | SK-MEL-5 melanoma 106% | UACC-62 melanoma 110% | LOX IMVI melanoma 102% | SK-MEL-28 melanoma 114%

Cc1ccc(-[n+]2c3cc(N)c(C)cc3nc3cc(C)c(Nc4ccccc4)cc32)cc1
active: HCT-15 colon -69.8% | HT29 colon -73.9% | SNB-75 CNS -68.5% | SNB-19 CNS -82.3% | U251 CNS -75.1% | PC-3 prostate -29.1% | SK-MEL-5 melanoma -100% | UACC-62 melanoma -73.5% | LOX IMVI melanoma -100% | SK-MEL-28 melanoma -69.6%

CN1[C@@H]2CC[C@H]1/C(=C\c1ccccc1)C1=C2[C@@H](c2ccccc2)C(C#N)=C(N)O1
inactive: HCT-15 colon 81.1% | HT29 colon 67.7% | SNB-75 CNS 80.4% | SNB-19 CNS 83.6% | U251 CNS 77.7% | PC-3 prostate 72.8% | SK-MEL-5 melanoma 74.1% | UACC-62 melanoma 73.9% | LOX IMVI melanoma 97.8% | SK-MEL-28 melanoma 104%

Ic1ccccc1-c1ccccc1
inactive: HCT-15 colon 112% | HT29 colon 114% | SNB-75 CNS 95.3% | SNB-19 CNS 101% | U251 CNS 105% | PC-3 prostate 99.9% | SK-MEL-5 melanoma 111% | UACC-62 melanoma 100% | LOX IMVI melanoma 103% | SK-MEL-28 melanoma 113%

c1cc[n+](Cc2c3ccccc3cc3c2ccc2ccccc23)cc1
active: SNB-19 CNS 6.26% | U251 CNS 6.64% | SK-MEL-5 melanoma -60.1% | SK-MEL-28 melanoma -2.27%
inactive: HCT-15 colon 91.5% | HT29 colon 25.6% | SNB-75 CNS 29.6% | PC-3 prostate 42% | UACC-62 melanoma 11.2% | LOX IMVI melanoma 48.8%

CC(CCCC(=O)O)c1ccoc1 (stereo not given)
inactive: HCT-15 colon 102% | HT29 colon 95.5% | SNB-75 CNS 92.6% | SNB-19 CNS 111% | U251 CNS 109% | PC-3 prostate 98.4% | SK-MEL-5 melanoma 106% | UACC-62 melanoma 107% | LOX IMVI melanoma 97.8% | SK-MEL-28 melanoma 109%

CC(=O)Oc1ccccc1C(=O)N=C1[Se]CCN1C(=O)c1ccccc1OC(C)=O
active: HCT-15 colon -36.1% | HT29 colon 0.805% | SNB-75 CNS -65.2% | SNB-19 CNS -48.8% | U251 CNS -63.6% | PC-3 prostate -49.7% | SK-MEL-5 melanoma -57.6% | UACC-62 melanoma -57.8% | LOX IMVI melanoma -49% | SK-MEL-28 melanoma -27.9%

CC(C)(C)CC(C)(C)Nc1c(-c2c(O)c3ccccc3oc2=O)nc2c(Cl)cc(C(F)(F)F)cn12
inactive: HCT-15 colon 107% | HT29 colon 105% | SNB-75 CNS 85.7% | SNB-19 CNS 101% | U251 CNS 101% | PC-3 prostate 79.6% | SK-MEL-5 melanoma 97.8% | UACC-62 melanoma 93.4% | LOX IMVI melanoma 98.1% | SK-MEL-28 melanoma 113%

Cc1ccccc1Nc1nc2nonc2nc1Nc1cccc(C)c1C
inactive: HCT-15 colon 44.8% | HT29 colon 46.9% | SNB-75 CNS 75.8% | SNB-19 CNS 52.7% | U251 CNS 29.9% | PC-3 prostate 42.2% | UACC-62 melanoma 22.8% | LOX IMVI melanoma 54% | SK-MEL-28 melanoma 79.7%
active: SK-MEL-5 melanoma 5.63%

COc1cc2nccc(Oc3ccc(NC(=O)Nc4cc(C)on4)c(Cl)c3)c2cc1OC
inactive: HCT-15 colon 18.3% | SNB-19 CNS 32.8% | U251 CNS 28.2% | PC-3 prostate 21.1% | UACC-62 melanoma 11.5% | SK-MEL-28 melanoma 23.2%
active: HT29 colon -9.07% | SNB-75 CNS -6.16% | SK-MEL-5 melanoma -19.7% | LOX IMVI melanoma -2.96%

COc1cc(-c2nc(C(=O)NCC(=O)O)nn2-c2ccc(Cl)cc2)cc(OC)c1OC
inactive: HCT-15 colon 102% | HT29 colon 106% | SNB-75 CNS 115% | SNB-19 CNS 109% | U251 CNS 96.6% | PC-3 prostate 94.3% | SK-MEL-5 melanoma 98.3% | UACC-62 melanoma 104% | LOX IMVI melanoma 84.9% | SK-MEL-28 melanoma 104%

Cc1ccc(NC(=O)NC(=O)CSc2nc3ccccc3nc2C)cc1
inactive: HCT-15 colon 89% | HT29 colon 67.5% | SNB-75 CNS 70.8% | SNB-19 CNS 80.8% | U251 CNS 84.2% | PC-3 prostate 67% | SK-MEL-5 melanoma 38.7% | UACC-62 melanoma 52.5% | LOX IMVI melanoma 58.8% | SK-MEL-28 melanoma 75.2%

C=CCC(=O)N[C@H](/C=C/C(=O)O)Cc1ccc(-c2cc(Cl)cc(Cl)c2)cc1
inactive: HCT-15 colon 98.1% | HT29 colon 97.8% | SNB-75 CNS 87% | SNB-19 CNS 97.9% | U251 CNS 83% | PC-3 prostate 80.6% | SK-MEL-5 melanoma 95.7% | UACC-62 melanoma 86.8% | LOX IMVI melanoma 96.9% | SK-MEL-28 melanoma 112%

CN1CC[C@H](c2c(O)cc(O)c3c(=O)cc(-c4ccccc4Cl)oc23)[C@H](O)C1
active: HCT-15 colon 4.15% | HT29 colon -19.8% | SNB-75 CNS -59.7% | U251 CNS 5.78% | PC-3 prostate -4.62% | SK-MEL-5 melanoma -19% | UACC-62 melanoma -49.6% | LOX IMVI melanoma 4.81% | SK-MEL-28 melanoma -29.4%
inactive: SNB-19 CNS 10.1%

COc1cc(F)c(F)c(Nc2ccc(I)cc2F)c1NS(=O)(=O)C1(C[C@H](O)CO)CC1
active: HT29 colon 5.42% | UACC-62 melanoma -3.18% | SK-MEL-28 melanoma 3.06%
inactive: HCT-15 colon 26.9% | SNB-75 CNS 41% | SNB-19 CNS 43% | U251 CNS 35.6% | PC-3 prostate 48.9% | SK-MEL-5 melanoma 19.1% | LOX IMVI melanoma 11.9%

CC(=O)C(C(C)=O)C(c1ccccc1)C(C(C)=O)C(C)=O
inactive: HCT-15 colon 100% | HT29 colon 98.5% | SNB-75 CNS 95.1% | SNB-19 CNS 102% | U251 CNS 93.5% | PC-3 prostate 89.8% | SK-MEL-5 melanoma 97.2% | UACC-62 melanoma 98.2% | LOX IMVI melanoma 94.4% | SK-MEL-28 melanoma 103%

Nc1c(Cl)cccc1[N+](=O)[O-]
inactive: HCT-15 colon 104% | HT29 colon 111% | SNB-75 CNS 104% | SNB-19 CNS 103% | U251 CNS 103% | PC-3 prostate 98.4% | SK-MEL-5 melanoma 104% | UACC-62 melanoma 101% | LOX IMVI melanoma 103% | SK-MEL-28 melanoma 106%

COc1cc(NCCCN)c2ncccc2c1
inactive: HCT-15 colon 100% | HT29 colon 75.6% | SNB-75 CNS 87.5% | SNB-19 CNS 87.5% | U251 CNS 83.2% | PC-3 prostate 82.2% | SK-MEL-5 melanoma 81.5% | UACC-62 melanoma 86.8% | LOX IMVI melanoma 61.8% | SK-MEL-28 melanoma 83.4%

O=c1nc2c(-c3nc4ccccc4s3)n[nH]n2c2sc3c(c12)CCCC3
inactive: HCT-15 colon 64% | HT29 colon 111% | SNB-75 CNS 104% | SNB-19 CNS 101% | U251 CNS 86.5% | PC-3 prostate 79.6% | SK-MEL-5 melanoma 101% | UACC-62 melanoma 92.7% | LOX IMVI melanoma 96.9% | SK-MEL-28 melanoma 114%

Cc1cc(Nc2ncc(Cl)c(Nc3ccccc3S(=O)(=O)C(C)C)n2)c(OC(C)C)cc1C1CCNCC1
active: HCT-15 colon -86.4% | HT29 colon -88.1% | SNB-75 CNS -98.1% | SNB-19 CNS -94.9% | U251 CNS -100% | PC-3 prostate -92.2% | SK-MEL-5 melanoma -98.9% | UACC-62 melanoma -95.1% | LOX IMVI melanoma -90.7% | SK-MEL-28 melanoma -99.3%

CCc1cnn2c(NCc3ccc[n+]([O-])c3)cc(N3CCCC[C@H]3CCO)nc12
active: HCT-15 colon 0.896% | HT29 colon -29.3% | SNB-75 CNS -74.4% | SNB-19 CNS 6.92% | U251 CNS -8.91% | PC-3 prostate -20.5% | SK-MEL-5 melanoma -40.2% | UACC-62 melanoma -70.7% | LOX IMVI melanoma 5% | SK-MEL-28 melanoma -34.3%
